According to PubChem BioAssay AID2098 (Broad Institute, 2009):
The campaign covered roughly 300,000 compounds. About 2,300 (0.77%) were called active.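 How the source made its calls: active means more than half of replicate wells show activity change below -50%, luminescence cut by over half; inconclusive means some wells, but at most half, below -50%; inactive means no replicate well below -50%.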 The sample as a whole holds a higher share of actives than the screen did.

Assay: blocking HSF1-driven luciferase expression – cell-based, NIH3T3, luminescence, primary screen (AID 2098);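 further: luciferase reports HSF-1 transcriptional activity via heat shock element; 0% = median of DMSO wells and -100% = zero luminescence signal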
Conditions: NIH3T3-HGL HSE-luciferase, MG132-induced, luminescence 8 h; stronger effect = lower value; screened at 7.5 µM (by protocol)
With `CCOc1cc(NS(=O)(=O)c2ccc(OC)cc2)c(OCC)cc1NC(C)=O` the activity change, negative = inhibition was -13.5% (inactive).
With `CC(=O)N/C(=C\c1ccccc1)C(=O)OC(C)C(=O)N(C)c1ccccc1` (stereo not given) the activity change, negative = inhibition was 1.34% (inactive).
For `CCC(C)(NC(=O)c1ccccn1)C(=O)NC1CCCCC1` (stereo not given), the activity change, negative = inhibition was -54.6% (active).
In the case of `CC(C)Cn1c(N2CCN(C(=O)/C=C/c3ccccc3)CC2)nc2ccccc21`, the activity change, negative = inhibition is reported as -65.4% (active).
With `Cc1ccc(NC(=O)CSc2nc(=O)n(CCN(C)C)c3c2CCCC3)c(C)c1` the activity change, negative = inhibition was -5.63% (inactive).
For `O=C(Cn1c(N2CCN(C/C=C/c3ccccc3)CC2)nc2ccccc21)c1ccccc1`, the activity change, negative = inhibition was -0.086% (inactive).
For `COc1ccc(/C=C2/S/C(=N/N=C3\CC4CCC3(C)C4(C)C)NC2=O)cc1` (stereo not given), the activity change, negative = inhibition was -80.6% (active).
For `O=C(CCCN=C1NS(=O)(=O)c2ccccc21)OCC(=O)c1ccc(F)c(F)c1`, the activity change, negative = inhibition was -2.57% (inactive).
With `O=C(Nc1ccccc1Cl)/C(Cl)=C(\Cl)S(=O)c1ccccc1` (stereo not given) the activity change, negative = inhibition was -63.2% (active).
With `COCOc1cc(O)c(C(=O)/C=C/c2ccc(OCOC)c(OCOC)c2)c(OCOC)c1` the activity change, negative = inhibition was 23.1% (inactive).
With `COc1ccc(/C=C2\SC(=N)N(c3ccc(F)cc3)C2=O)cc1` the activity change, negative = inhibition was -0.809% (inactive).
With `Cc1nc(-c2ccc(F)cc2)c(CC(=O)Nc2cccc(S(=O)(=O)N3CCOCC3)c2)s1` the activity change, negative = inhibition was 4.76% (inactive).
In the case of `Cc1ccc(/C=C2\SC(=S)N(CCC(=O)Nc3ccc(O)cc3)C2=O)cc1`, the activity change, negative = inhibition is reported as 2.79% (inactive).
In the case of `Cc1ccc(/C=N/NC(=S)Nc2cccc(S(=O)(=O)N(C)C)c2)o1`, the activity change, negative = inhibition is reported as -4.55% (inactive).
For `CCOC(=O)c1cccnc1NC(=O)c1ccncc1`, the activity change, negative = inhibition was -52.6% (active).
With `Cc1ccc2nc(SCC(=O)N3CC(C)OC(C)C3)nc(=O)n2c1` (stereo not given) the activity change, negative = inhibition was 3.03% (inactive).
For `NS(=O)(=O)c1ccc(CNC(=O)c2cccc(Oc3ccccc3)c2)cc1`, the activity change, negative = inhibition was -1.65% (inactive).
In the case of `COc1ccc2c(c1)CCNC2Cc1ccc(OC)c(O)c1` (stereo not given), the activity change, negative = inhibition is reported as 0.52% (inactive).
With `COc1ccc(CCNC(=O)Cc2ccc(C)cc2)cc1OC` the activity change, negative = inhibition was -5.1% (inactive).
With `CN(C)CCCNC(=S)N1CCC(c2nc3ccccc3[nH]2)CC1` the activity change, negative = inhibition was -2.77% (inactive).
In the case of `Cc1cccc(-n2ncc(C#N)c2-n2cccc2)c1`, the activity change, negative = inhibition is reported as 2.7% (inactive).
For `Cc1nc2cc3c(cc2s1)OCO3`, the activity change, negative = inhibition was 3.71% (inactive).
With `COc1cccc(NC(=O)C2CCCN(c3ncnc4c3nc3n4CCCCC3)C2)c1` (stereo not given) the activity change, negative = inhibition was -3.75% (inactive).
For `COC(=O)CCCC1=CC2=CC(=O)C(C)(OC(=O)c3cccs3)C(=O)C2=CN1CC1CC1` (stereo not given), the activity change, negative = inhibition was -2.87% (inactive).
In the case of `CCOc1ccc(N=C2NC(=O)S/C2=C\c2ccc(O)cc2)cc1`, the activity change, negative = inhibition is reported as 8.7% (inactive).
For `CSc1ncccc1C(=O)NC1CCCCCC1`, the activity change, negative = inhibition was -4.75% (inactive).
In the case of `Cc1ccc(OCC(=O)Oc2ccccc2[N+](=O)[O-])cc1`, the activity change, negative = inhibition is reported as -1.37% (inactive).
With `O=S(=O)(NCc1ccccn1)c1ccc(Br)s1` the activity change, negative = inhibition was -3.36% (inactive).
For `O=C(COC(=O)c1cccc(Cl)c1)Nc1ccc2[nH]c(=O)[nH]c2c1`, the activity change, negative = inhibition was -4.05% (inactive).
In the case of `COc1cc(SC)ccc1C(=O)Nc1nc(C)cs1`, the activity change, negative = inhibition is reported as -63.8% (active).
For `COc1cccc(CNC(=O)C(=O)NCCC2CCCCN2S(=O)(=O)c2ccc(C)cc2)c1` (stereo not given), the activity change, negative = inhibition was -3.75% (inactive).
For `O=C(COC(=O)Cc1c[nH]c2ccccc12)NCCc1ccccc1`, the activity change, negative = inhibition was -4.81% (inactive).
For `Cc1cccc(N=C2NN=C(c3c[nH]c4ccccc34)CS2)c1`, the activity change, negative = inhibition was 14.3% (inactive).
With `COC(=O)Cc1[nH]n(-c2nc3ccccc3s2)c(=O)c1C(C)=Nc1ccc(OC)cc1` the activity change, negative = inhibition was -58.9% (active).
For `CCN(CC(=O)Nc1ccc(NC(C)=O)cc1)C(=O)C1CC(=O)N(Cc2ccc(C)cc2)C1` (stereo not given), the activity change, negative = inhibition was -0.586% (inactive).
With `CCCCn1c(N)c(N(CC)C(=O)c2ccc(N(C)S(=O)(=O)c3ccc(C)cc3)cc2)c(=O)[nH]c1=O` the activity change, negative = inhibition was -4.56% (inactive).
For `CC[C@H]1CN2CCc3cc(OC)c(OC)cc3[C@@H]2C[C@@H]1C[C@H]1NCCc2cc(OC)c(OC)cc21`, the activity change, negative = inhibition was -74.7% (active).
In the case of `CCCc1c(C(=O)Nc2ccc(F)cc2)cnn1-c1ccccc1`, the activity change, negative = inhibition is reported as 6.52% (inactive).
With `CCN(CC(=O)N1CCCC1)S(=O)(=O)c1ccc(F)cc1` the activity change, negative = inhibition was -65.5% (active).
With `COc1ccc(CNC(=O)COC(=O)CCS(=O)(=O)c2ccc(C)cc2)cc1OC` the activity change, negative = inhibition was -1.13% (inactive).
In the case of `CCCCn1c(N)c(N(CCOC)C(=O)c2cccc(OCc3ccccc3)c2)c(=O)[nH]c1=O`, the activity change, negative = inhibition is reported as -6.51% (inactive).
With `Cc1ccn2c(=O)nc(SCC(=O)NCc3ccc(F)cc3)nc2c1` the activity change, negative = inhibition was 4.59% (inactive).
For `Cc1cc(C(=O)CSc2nc(N)cc(=O)[nH]2)c(C)n1Cc1ccco1`, the activity change, negative = inhibition was -33.6% (inactive).
In the case of `COc1ccccc1CNC(=O)CSc1nc(=O)n(Cc2ccncc2)c2c1CCC2`, the activity change, negative = inhibition is reported as -0.526% (inactive).
With `COc1ccc(C(=O)Nc2cccc(NC(=O)c3ccc(OC)cc3OC)n2)c(OC)c1` the activity change, negative = inhibition was -27.9% (inactive).
In the case of `O=C(Nc1cccnc1)c1ccc(Cl)c([N+](=O)[O-])c1`, the activity change, negative = inhibition is reported as -4.95% (inactive).
With `CCOC(=O)/C(=C\c1ccc([N+](=O)[O-])cc1)C(=O)c1cc(C(C)=O)c(Nc2ccccc2)s1` the activity change, negative = inhibition was -93.6% (active).
For `COC(=O)c1nc(NC(=O)c2ccc(C(C)(C)C)cc2)n[nH]1`, the activity change, negative = inhibition was -75.2% (active).
With `CN1CCN(S(=O)(=O)c2ccc(Nc3ccc(F)cc3)nc2)CC1` the activity change, negative = inhibition was -3.3% (inactive).
In the case of `CC(C)N(C(=O)Cn1c(SCC(=O)N2CCN(c3ccccc3)CC2)nc2ccccc21)C(C)C`, the activity change, negative = inhibition is reported as -10.4% (inactive).
For `O=C(Nc1ccccc1)Nc1ccc(C(F)(F)F)cn1`, the activity change, negative = inhibition was -1.47% (inactive).
In the case of `CN(C(=O)c1cc2c(=O)n3ccccc3nc2s1)C1CCCCC1`, the activity change, negative = inhibition is reported as 23.2% (inactive).
In the case of `Cc1cc(F)ccc1S(=O)(=O)N1CCCOC1CNC(=O)C(=O)NCCC1=CCCCC1` (stereo not given), the activity change, negative = inhibition is reported as -4.13% (inactive).
In the case of `O=C(CN1CCOCC1)Nc1cccc([N+](=O)[O-])c1`, the activity change, negative = inhibition is reported as 6.69% (inactive).
With `CCCCn1c(N)c(N(CCC(C)C)C(=O)CC2OC(=O)c3ccccc32)c(=O)[nH]c1=O` (stereo not given) the activity change, negative = inhibition was 3.21% (inactive).
With `Cc1ccc(S(=O)(=O)N(Cc2cccc([N+](=O)[O-])c2)C(=O)N2CCN(C)CC2)cc1` the activity change, negative = inhibition was -0.764% (inactive).
With `COc1cc2c(cc1OC)C(Cc1cc(OC)c(OC)cc1[N+](=O)[O-])=NCC2` the activity change, negative = inhibition was -5.53% (inactive).
For `O=C(NCCCc1ccccc1)C(=O)NCC1OCCN1S(=O)(=O)c1ccccc1` (stereo not given), the activity change, negative = inhibition was 3.32% (inactive).
With `Cc1cc(C(=O)CCl)c(C)n1CC1COc2ccccc2O1` (stereo not given) the activity change, negative = inhibition was 19.5% (inactive).
With `COc1ccc(NC(=O)c2cc(-c3ccc(C)o3)nc3ccccc23)cc1` the activity change, negative = inhibition was 8.98% (inactive).
For `CCN(Cc1cc2cc(C)ccc2[nH]c1=O)S(=O)(=O)c1ccccc1`, the activity change, negative = inhibition was -3.14% (inactive).
For `CC(=O)c1sc(N)nc1C`, the activity change, negative = inhibition was 1.87% (inactive).
In the case of `O=C1/C(=C\c2ccc(O)cc2)CCC1CNc1ccc(Cl)cc1` (stereo not given), the activity change, negative = inhibition is reported as -5.88% (inactive).
With `O=C(c1ccc(NS(=O)(=O)c2ccc3[nH]c(=O)[nH]c3c2)cc1)N1CCCCC1` the activity change, negative = inhibition was -2.36% (inactive).
In the case of `Cc1nccn1CC(=O)N/N=C/c1ccc(O)c(O)c1`, the activity change, negative = inhibition is reported as 2.17% (inactive).
In the case of `O=C(Nc1ncccc1O)c1ccc(C(=O)c2ccccc2)cc1`, the activity change, negative = inhibition is reported as -2.64% (inactive).
In the case of `c1ccc(-c2c[nH]c(-c3ccccc3)c2)cc1`, the activity change, negative = inhibition is reported as -83.8% (inactive).
In the case of `O=C(CSc1ncccn1)NCCc1ccccc1`, the activity change, negative = inhibition is reported as -68.6% (active).
For `CCOC(=O)C1=C(c2ccc(OC)cc2)C(=O)c2ccccc2C1=O`, the activity change, negative = inhibition was 31.1% (inactive).
In the case of `CCCOc1ccc(Cl)cc1Nc1nc(NCCO)nc(N2CCCC2)n1`, the activity change, negative = inhibition is reported as 1.49% (inactive).
In the case of `Cc1cc(C(=O)COC(=O)CNC(=O)c2ccc(F)cc2)c(C)n1Cc1ccco1`, the activity change, negative = inhibition is reported as -53.9% (active).
For `CCOC(=O)c1cc(NC(=O)c2cccnc2)ccn1`, the activity change, negative = inhibition was -72.9% (active).
With `COc1ccccc1CNS(=O)(=O)c1cc2c3c(c1)CCC(=O)N3CCC2` the activity change, negative = inhibition was -0.185% (inactive).
For `Cc1cccc(-n2ncc(Cl)c(Cl)c2=O)c1`, the activity change, negative = inhibition was -95.3% (active).
For `CC1CC(C)(C)CC2(C1)NC(=O)N(CC(=O)Nc1nccs1)C2=O` (stereo not given), the activity change, negative = inhibition was 0.525% (inactive).
With `CCCc1nc(-c2ccccc2O)n(-c2ccccc2)n1` the activity change, negative = inhibition was -81.9% (active).
For `COc1ccccc1C(=O)NC(CCSC)C(=O)NNC(=O)c1ccccc1C` (stereo not given), the activity change, negative = inhibition was -4.57% (inactive).
In the case of `COc1ccc(C(C)NC(=S)NC2CCCCC2)cc1OC` (stereo not given), the activity change, negative = inhibition is reported as -74.6% (active).
For `O=[N+]([O-])c1ccc(O)c(/C=N/Nc2ccccc2[N+](=O)[O-])c1`, the activity change, negative = inhibition was 2.12% (inactive).
With `COc1cccc(CNC(=O)CCCC(=O)Nc2cccc([N+](=O)[O-])c2)c1` the activity change, negative = inhibition was -0.854% (inactive).
In the case of `O=C(COC(=O)c1cccs1)Nc1ccccc1Cl`, the activity change, negative = inhibition is reported as 4.76% (inactive).
In the case of `CCOC(=O)c1cccc(NC(=O)C2CCN(c3ncnc4c3nc3n4CCCCC3)CC2)c1`, the activity change, negative = inhibition is reported as -72.4% (active).
In the case of `COc1ccc(C(=O)NCC(c2ccco2)N2CCc3ccccc32)cc1OC` (stereo not given), the activity change, negative = inhibition is reported as 2.71% (inactive).
With `O=C1CC2(CCCC2)Oc2ccc(Cl)cc21` the activity change, negative = inhibition was -9.81% (inactive).
In the case of `COc1cc(/C=N/n2c(C)n[nH]c2=S)ccc1OCc1ccccc1`, the activity change, negative = inhibition is reported as -2.45% (inactive).
For `O=C(NC(=S)Nc1ccccc1N1CCCCC1)c1ccc(F)cc1`, the activity change, negative = inhibition was -7.72% (inactive).
For `CCOc1ccc(NS(=O)(=O)c2ccc(C(=O)NCC(c3ccccc3OC)N3CCCC3)cc2)cc1` (stereo not given), the activity change, negative = inhibition was -3.53% (inactive).
For `CC(=O)Nc1cccc(C(=O)OCC(=O)NCc2cc(C)c(O)c(C)c2)c1`, the activity change, negative = inhibition was 9.36% (inactive).
With `CCCC(=O)N1c2ccccc2NC2=C(C(=O)CCC2)C1c1ccc(F)cc1` (stereo not given) the activity change, negative = inhibition was -0.85% (inactive).
In the case of `CCOc1ccc2nc(NC(=O)c3cc([N+](=O)[O-])ccc3N3CCOCC3)sc2c1`, the activity change, negative = inhibition is reported as -61.5% (active).
For `CC(=O)c1ccc(S(=O)(=O)Nc2ccc(-c3ccc4nncn4n3)cc2)cc1`, the activity change, negative = inhibition was 2.56% (inactive).
With `CC1(c2nnc(Cc3ccccc3)o2)CC(c2ccccc2F)=NO1` (stereo not given) the activity change, negative = inhibition was -1.4% (inactive).
For `O=C(Nc1ccnn1C1CCN(Cc2cccc(OCCO)c2)CC1)C1CCCC1`, the activity change, negative = inhibition was -3.05% (inactive).
With `Cc1cc(C(=O)Cn2cnc3cc([N+](=O)[O-])ccc3c2=O)c(C)n1CC1CCCO1` (stereo not given) the activity change, negative = inhibition was 3.88% (inactive).
With `O=C(COc1ccccc1Cl)Nc1ccccc1C(=O)NC1CC1` the activity change, negative = inhibition was 6.98% (inactive).
